Measurements published in PubChem BioAssay.
A number with no mark means an inactive call. The source made the active and inactive calls. Unless noted, no rule for the calls is given here.

Test: P. aeruginosa biofilm formation inhibitors, primary screen, strain PAO1, LB-PBS medium, absorbance 600 nm (AID 1176)
Conditions: P. aeruginosa PAO1 growth/biofilm, A600, 12 h; higher = more signal
Also: test concentration not given here.

Q: With `CN(C)C(=O)[C@@]1(Cc2ccccc2)N=C(c2ccc(OCCCO)cc2)O[C@H]1c1ccccc1CN=[N+]=[N-]` as the molecule, how does the z-score read?
A: 0.535

Q: For `COc1ccc([Si](C)(C)[C@@H]2[C@@H](CCO)O[C@]3(C(=O)N(Cc4ccc(NC(C)=O)cc4)c4ccccc43)[C@H]2C)cc1`, which z-score is on record?
A: -0.094

Q: For `O=C1O[C@@H](c2ccccc2)[C@@H](c2ccccc2)N2[C@@H](c3ccc(O)cc3)[C@]3(C(=O)Nc4ccccc43)[C@@H](C(=O)O)[C@H]12`, which z-score is on record?
A: 0.697

Q: For `O=C1c2ccccc2[C@@]2(Cc3ccccc3N(C3CC3)C2=O)[C@H](c2ccc(CO)cc2)N1Cc1ccccc1C(F)(F)F`, which z-score is on record?
A: 0.242

Q: For `O[C@@H](Cc1ccccc1)[C@H]1C2C=CCCC(c3ccccc3)=C2CN1Cc1cccc(Cl)c1` (stereo partly specified), which z-score is on record?
A: 1.56

Test: S. cerevisiae RM11-1a growth modifiers, primary screen, strain RM11-1a, OD600, basal, 24 h (AID 1177);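 also: cultures grown under basal conditions with no added stressor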
Conditions: OD600, 24 h, higher = more signal, called active from +8 up or from −8 down

Q: For `CCCC=C(CCC)[C@@H](NC(=O)c1ccc(-c2ccccc2)cc1)c1ccc(C(=O)OC)cc1`, which z-score is on record?
A: 1.23

Q: With `COC(=O)[C@@]1(Cc2ccccc2)[C@H]2c3cc(C(=O)N4CCCC4)n(Cc4ccccn4)c3C[C@H]2CN1C(=O)c1ccccc1` as the molecule, how does the z-score read?
A: 0.957

Q: For `O=C(CS)NCCCCCNC(=O)[C@@H]1C[C@@H]2C(=O)N[C@@H](Cc3ccccc3)C(=O)N2[C@@H]1c1ccc(O)cc1`, which z-score is on record?
A: 0.349

Q: For `CC(C)C[C@@H]1NC(=O)[C@H]2C[C@@H](C(=O)NCCCCCCN(C)C)[C@@H](c3cccc(OCCO)c3)N2C1=O`, which z-score is on record?
A: -0.159

Q: For `COCCCNC(=O)[C@@]1(CCS(=O)(=O)c2ccccc2)N=C(c2ccc(OCCCO)cc2)O[C@H]1c1ccccc1`, which z-score is on record?
A: -0.287

Q: For `Cc1ccc(S[C@]2(C(=O)NCC(F)(F)F)CC(=O)N(Cc3ccccc3Cl)[C@@H]2c2ccc(CO)cc2I)cc1`, which z-score is on record?
A: -0.54

Q: Which z-score does the source give for `O=C1O[C@@H](c2ccccc2)[C@@H](c2ccccc2)N2[C@@H](c3ccc(OCCO)cc3)[C@]3(C(=O)Nc4ccc(C#CCCO)cc43)[C@@H](C(=O)N3CCCCCCC3)[C@H]12` here?
A: 1.17

Q: With `CCOC(=O)C1=CCC(c2cc3ccccc3[nH]2)NC1` (stereo unspecified) as the molecule, how does the z-score read?
A: -0.194

Q: With `O=C1NC(=O)C2C1C=CC(C(O)Cc1ccccc1)N2Nc1ccccn1` (stereo unspecified) as the molecule, how does the z-score read?
A: -0.979

Q: With `C#C[C@@H]1Oc2ccccc2S(=O)(=O)N2CCC[C@H]12` as the molecule, how does the z-score read?
A: 0.494

Q: Which z-score does the source give for `COc1ccc([Si](C)(C)[C@H]2[C@H](CCO)O[C@@]3(C(=O)N(Cc4cccc(NC(=O)[C@H](C)O)c4)c4ccccc43)[C@@H]2C)cc1` here?
A: 4.03

Q: Which z-score does the source give for `C=CCOC(=O)[C@H]1[C@@H]2C(=O)O[C@@H](c3ccccc3)[C@@H](c3ccccc3)N2[C@@H](c2ccc(OCCOC(=O)[C@H]3C[C@H]4C(=O)N5CCC[C@H]5C(=O)N4[C@H]3c3cccc(OCCO)c3)cc2)[C@]12C(=O)Nc1ccc(I)cc12` here?
A: -0.442

Q: For `C=C(/C(=C/C[C@@H](OC(=O)c1ccncc1)c1ccc(OCCO)cc1)c1cnc2ccccc2c1)C(C)C`, which z-score is on record?
A: -22.1 (active)

Q: For `O=C1C[C@]2(c3ccc([N+](=O)[O-])cc3)C(=O)N(CCN3CCOCC3)c3cc(CO)ccc3[C@H]2N1CC12CC3CC(CC(C3)C1)C2`, which z-score is on record?
A: -0.028

Q: For `CC(C)C[C@@H]1NC(=O)[C@H]2C[C@@H](C(=O)O)[C@@H](c3ccc(O)cc3)N2C1=O`, which z-score is on record?
A: 1.58

Q: With `COCCOC(=O)N1C(=O)[C@@]2(c3cc(C#Cc4ccc(OC)cc4)ccc31)[C@H](c1ccc(O)cc1)N1[C@H](c3ccccc3)[C@H](c3ccccc3)OC(=O)[C@H]1[C@@H]2C(N)=O` as the molecule, how does the z-score read?
A: 0.0054

Q: For `CC(C)NC(=O)[C@@]1(C)c2ccccc2C(=O)N(Cc2cc(F)cc(C(F)(F)F)c2)[C@H]1c1ccc(CO)cc1`, which z-score is on record?
A: -0.0826

Q: Which z-score does the source give for `COCCOC(=O)N1C(=O)[C@@]2(c3ccccc31)[C@H](C(N)=O)[C@H]1C(=O)O[C@H](c3ccccc3)[C@H](c3ccccc3)N1[C@@H]2c1ccccc1OCCO` here?
A: 1.63

Q: With `CN1C(=O)C2C=CC(C(O)c3ccc(I)cc3)N(NC(=O)OC(C)(C)C)C2C1=O` (stereo unspecified) as the molecule, how does the z-score read?
A: 0.983

Q: For `C=CCC(OC(C)=O)[C@@H]1[C@@H](N(Cc2cc3ccccc3o2)C(=O)Cc2ccc(F)cc2)c2cc(OCCCO)ccc2N1C(=O)Cc1ccc(OC)cc1` (stereo partly specified), which z-score is on record?
A: -0.711

Q: For `CN1C(=O)C2C=CC(C(O)C(c3ccccc3)c3ccccc3)N(NC(=O)OC(C)(C)C)C2C1=O` (stereo unspecified), which z-score is on record?
A: 0.225
